# How the values were obtained:
# [1] = system: E18 rat cortical neuron-glia co-culture; experiment: fiber score / MBP score (myelination specific beyond OL differentiation) (ratio); higher = more myelination-specific MBP alignment; conditions: treatment time: 8 days (DIV5-DIV13)
# Procedure, shortened: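 Papain-dissociated primary E18 rat cortical co-cultures, plated at 20,000 cells/well on poly-d-lysine/laminin 96-well plates, were exposed to library compounds at 1 or 5 µM in myelination medium between DIV5 and DIV13. Following fixation in 4 % paraformaldehyde, cultures were stained for MBP, Olig2 and DAPI, and four 10X fields per well were analysed in duplicate wells. Values are the ratio of fiber score (continuous MBP fiber length per Olig2+ nucleus) to MBP score (thresholded MBP area × intensity per Olig2+ nucleus).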
# [2] = system: E18 rat cortical neuron-glia co-culture; experiment: myelination (MBP fiber length per Olig2+ nucleus), % of 1 µM DAPT response (DMSO = 0) (% of DAPT); higher = more myelination, active = 50 or more; conditions: treatment time: 8 days (DIV5-DIV13)
# Procedure, shortened: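 Myelination, expressed as continuous straight MBP fiber length per Olig2+ nucleus, was normalised to 0.1 % DMSO as 0 and a 1 µM positive control as 100. The cultures were primary E18 rat cortical co-cultures dissociated with papain and plated at 20,000 cells/well on poly-d-lysine/laminin-coated 96-well plates. They received library compounds at 1 or 5 µM in myelination medium between DIV5 and DIV13. Analysis covered four 10X fields per well in duplicate wells after 4 % paraformaldehyde fixation and immunostaining for MBP and Olig2 with DAPI.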
compound,measurement,setting,value
O=C1Nc2ccc(Cl)cc2[C@@](C#CC2CC2)(C(F)(F)F)O1 [Efavirenz],fiber score / MBP score,[1]; 1 µM,0.744
same,fiber score / MBP score,[1]; 5 µM,0.712
same,myelination,[2]; 1 µM,-8.9 (inactive)
same,myelination,[2]; 5 µM,11.1 (inactive)
C[C@]12C=CC(=O)C=C1CC[C@@H]1[C@@H]2[C@@H](O)C[C@@]2(C)[C@H]1CC[C@]2(O)C(=O)COC(=O)CCC(=O)O [Prednisolone hemisuccinate],fiber score / MBP score,[1]; 1 µM,0.88
same,fiber score / MBP score,[1]; 5 µM,1.08
same,myelination,[2]; 1 µM,1.93 (inactive)
same,myelination,[2]; 5 µM,-1.16 (inactive)
Clc1ccccc1CN1CCc2sccc2C1 [Ticlopidine],fiber score / MBP score,[1]; 1 µM,0.477
same,fiber score / MBP score,[1]; 5 µM,0.662
same,myelination,[2]; 1 µM,-18.3 (inactive)
same,myelination,[2]; 5 µM,-14.2 (inactive)
c1cnc(N2CCN(Cc3ccc4c(c3)OCO4)CC2)nc1 [Piribedil],fiber score / MBP score,[1]; 1 µM,0.774
same,fiber score / MBP score,[1]; 5 µM,0.712
same,myelination,[2]; 1 µM,-24.5 (inactive)
same,myelination,[2]; 5 µM,-35.6 (inactive)
COc1ccccc1N1CCN(CC(O)COc2cccc3ccccc23)CC1 (configuration not stated) [Naftopidil],fiber score / MBP score,[1]; 1 µM,0.655
same,fiber score / MBP score,[1]; 5 µM,0.695
same,myelination,[2]; 1 µM,-33.5 (inactive)
same,myelination,[2]; 5 µM,15 (inactive)
Cn1c(NCCN(CCO)CCCc2ccc([N+](=O)[O-])cc2)cc(=O)n(C)c1=O [Nifekalant],fiber score / MBP score,[1]; 1 µM,0.616
same,fiber score / MBP score,[1]; 5 µM,0.616
same,myelination,[2]; 1 µM,-9.01 (inactive)
same,myelination,[2]; 5 µM,-19.6 (inactive)
COc1ccc(Cl)cc1C(=O)NCCc1ccc(S(=O)(=O)NC(=O)NC2CCCCC2)cc1 [Glyburide],fiber score / MBP score,[1]; 1 µM,1.07
same,fiber score / MBP score,[1]; 5 µM,0.835
same,myelination,[2]; 1 µM,1.49 (inactive)
same,myelination,[2]; 5 µM,-10.7 (inactive)
CCN1CCC[C@H]1CNC(=O)c1c(O)c(Cl)cc(Cl)c1OC [Raclopride],fiber score / MBP score,[1]; 1 µM,1.05
same,fiber score / MBP score,[1]; 5 µM,0.709
same,myelination,[2]; 1 µM,18.4 (inactive)
same,myelination,[2]; 5 µM,-30.6 (inactive)
CC(=O)N1CCN(c2ccc(OCC3COC(Cn4ccnc4)(c4ccc(Cl)cc4Cl)O3)cc2)CC1 (configuration not stated) [Ketoconazole],fiber score / MBP score,[1]; 1 µM,0.468
same,fiber score / MBP score,[1]; 5 µM,0.267
same,myelination,[2]; 1 µM,-0.358 (inactive)
same,myelination,[2]; 5 µM,-46.2 (inactive)
C[C@]12CCC(=O)C=C1CC[C@@H]1[C@@H]2CC[C@@]2(C)[C@H]1CC[C@]2(O)C(=O)CO [Cortodoxone],fiber score / MBP score,[1]; 1 µM,0.514
same,fiber score / MBP score,[1]; 5 µM,0.781
same,myelination,[2]; 1 µM,-16.7 (inactive)
same,myelination,[2]; 5 µM,-9 (inactive)
Nc1nc(Cl)nc2c1ncn2[C@@H]1O[C@H](CO)[C@@H](O)[C@H]1O [2-Chloroadenosine],fiber score / MBP score,[1]; 1 µM,0.752
same,fiber score / MBP score,[1]; 5 µM,0.764
same,myelination,[2]; 1 µM,-12.4 (inactive)
same,myelination,[2]; 5 µM,-10.5 (inactive)
CS(=O)(=O)OCCCCOS(C)(=O)=O [Busulfan],fiber score / MBP score,[1]; 1 µM,0.646
same,fiber score / MBP score,[1]; 5 µM,1.46
same,myelination,[2]; 1 µM,-6.35 (inactive)
same,myelination,[2]; 5 µM,46.7 (inactive)
CCCCCCCCCCC[C@@H](C[C@@H]1OC(=O)[C@H]1CCCCCC)OC(=O)[C@H](CC(C)C)NC=O [Orlistat],fiber score / MBP score,[1]; 1 µM,0.69
same,fiber score / MBP score,[1]; 5 µM,0.913
same,myelination,[2]; 1 µM,-34.7 (inactive)
same,myelination,[2]; 5 µM,38.7 (inactive)
